From PubChem BioAssay
Only some compounds are listed: those with a hit (about 3% of all), similar ones and a draw of the others.
PPC-1+TRAIL kill – PPC-1 cancer cell killing with TRAIL present. PPC-1 cells + TRAIL, ATPLite viability luminescence. cell killing (% activity), % at 4 µM or 5 µM. actives 0.41% (n = 220,000);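 active means cell killing above 50% in the first pass at 4 µM, then a duplicate retest at 5 µM averaging 50% or more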
SENP6 inh – blocks the human protease SENP6; inhibition, % at 10 µM; Recombinant SENP6 catalytic domain, aminoluciferin luminescence; Q9GZR1; actives 1.8% (n = 330,000);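 active means inhibition above about 50% at the single tested dose, limit read from the data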
C8 TRAIL sens – caspase-8 TRAIL sensitization; actives 1% (n = 360,000); AID 624354; NB7+C8 cells + TRAIL, ATPlite viability luminescence; inhibition (viability loss, TRAIL sensitization), % at 10 µM;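 active means compounds causing at least 50% loss of cell viability in the single-dose screen, relative to plate controls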
SENP8 block-1 – blocks human SENP8 cleavage of Nedd8 substrate | Q96LD8 | recombinant SENP8, Nedd8 substrate fluorescence | inhibition, % at 20 µM | actives 0.64% (n = 360,000) | AID 602440; in the data active means inhibition mostly above about 40%, no sharp cut-off; inactive means mostly below about 27%
Target sequence (Q96LD8 whole entry, looked up): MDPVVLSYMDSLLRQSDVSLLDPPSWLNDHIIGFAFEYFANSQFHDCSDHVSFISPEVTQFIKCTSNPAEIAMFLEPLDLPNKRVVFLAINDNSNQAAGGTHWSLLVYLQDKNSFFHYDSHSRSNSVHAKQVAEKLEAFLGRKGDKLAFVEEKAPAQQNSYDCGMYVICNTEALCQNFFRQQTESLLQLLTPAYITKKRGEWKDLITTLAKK
SENP8 block-2 – SENP8 protease inhibition; inhibition, % at 10 µM; AID 2540; purified SENP8, Z-RLRGG-aminoluciferin cleavage, luminescence; actives 1.2% (n = 330,000); in the data active means inhibition above about 50%
SENP7 inh – blocks the human protease SENP7 | Q9BQF6 | recombinant SENP7, Z-RLRGG-aminoluciferin luminescence, 40 min | inhibition, % at 5 µM | actives 1.5% (n = 330,000) | AID 434973;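 active means inhibition above about 50% at the single test dose, limit read from the data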
Target sequence (Q9BQF6 706-1050 limits assumed): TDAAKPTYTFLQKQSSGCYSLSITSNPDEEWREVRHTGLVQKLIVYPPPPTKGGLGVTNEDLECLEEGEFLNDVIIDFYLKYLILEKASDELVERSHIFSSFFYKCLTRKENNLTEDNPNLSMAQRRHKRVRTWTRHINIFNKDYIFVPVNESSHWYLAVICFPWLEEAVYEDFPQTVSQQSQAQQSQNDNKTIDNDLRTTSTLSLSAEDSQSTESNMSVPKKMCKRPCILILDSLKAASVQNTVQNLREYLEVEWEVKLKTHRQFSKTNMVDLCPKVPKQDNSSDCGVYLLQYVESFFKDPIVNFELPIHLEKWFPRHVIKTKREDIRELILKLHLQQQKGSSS
Of the large screens only hits and unclear results are named; the others gave an inactive call.

Cc1ccc(CN2[C@@H](Cc3ccccc3)C(=O)CS2(=O)=O)cc1	C8 TRAIL sens 64 (no result: PPC-1+TRAIL kill)
COC(=O)c1cc(Cl)ccc1NCC(N)c1ccccc1 (centres undefined)	none (no result: PPC-1+TRAIL kill, SENP6 inh, SENP8 block-2, SENP7 inh)
c1ccc(COc2ncnc3c2ncn3CCCNCC(c2ccccc2)c2ccccc2)cc1	C8 TRAIL sens 63.1 (no result: PPC-1+TRAIL kill, SENP6 inh, SENP8 block-2, SENP7 inh)
O=C1CCC[C@@H]2C=C[C@H](c3ccc(Br)cc3)[C@H]3CCN1[C@@H]32	none (no result: PPC-1+TRAIL kill, SENP6 inh, SENP8 block-2, SENP7 inh)
Cc1nc(NC(=O)c2ccccc2)sc1-c1csc(Nc2ccc(Cl)cc2)n1	SENP6 inh 50.9 (no result: C8 TRAIL sens, SENP8 block-1)
CCCc1cc(=O)[nH]c(SCC(=O)N2CCC(C)CC2)n1	none (no result: PPC-1+TRAIL kill)
C=C(C)[C@@H]1C2=CC(C(=O)OC)=C(C[C@H](C(=C)C)[C@H]3O[C@H]3C3=C[C@H]1OC3=O)O2	C8 TRAIL sens 77 (no result: PPC-1+TRAIL kill, SENP6 inh, SENP8 block-2, SENP7 inh)
O=C(COC(=O)c1ccc2c(=O)n3c(nc2c1)CCC3)Nc1ccc(OC(F)F)cc1	none
O=C1CSC(=S)N1/N=C/c1ccc(O)c(O)c1O	SENP8 block-1 53.0
Cc1cc(N/N=C/c2ccccc2)nc(NCc2ccccc2)n1	C8 TRAIL sens 55
CC(C)(C)c1ccc(-c2noc(CCC(=O)Nc3cccnc3)n2)cc1	C8 TRAIL sens 50.1 (no result: PPC-1+TRAIL kill)
Cc1ccnc(NC(=S)NC(=O)c2cccs2)c1	PPC-1+TRAIL kill 61, C8 TRAIL sens 89
CCN1CCN(c2ccc(S(=O)(=O)N3CCCCC3)cc2NC(=O)/C=C/c2ccc(OC(F)F)cc2)CC1	C8 TRAIL sens 56 (no result: PPC-1+TRAIL kill)
Cn1c(CNC(=O)c2ccco2)nnc1SCC(=O)Nc1c(F)cc(F)cc1Br	none
O=C(Nc1ccc(N2CCOCC2)cc1)c1cnccn1	C8 TRAIL sens 78 (no result: PPC-1+TRAIL kill)
COc1cccc(N=Nc2ccc(O)c3ncccc23)c1	SENP6 inh 77, SENP8 block-2 73, SENP7 inh 62 (no result: PPC-1+TRAIL kill)
Cc1ccc(NC(=S)N=Nc2c(O)n(C)c3ccc(S(=O)(=O)N4CCOCC4)cc23)cc1	SENP8 block-1 30 (no result: SENP6 inh, SENP8 block-2, SENP7 inh)
O=C(Nc1ccccn1)c1ccc2c(c1)S(=O)(=O)c1ccccc1C2=O	none
Cc1cc2ccccn2c1C(=O)c1ccc(Cl)cc1	none
COc1ccc(C2CC(c3cccs3)=NN2C(=O)c2ccccc2)cc1OC (centres undefined)	none (no result: PPC-1+TRAIL kill)
COC/C=C/C1=CC2=CC(=O)C(C)(OC(=O)c3cnc4ccccc4n3)C(=O)C2=CN1CC(C)C (centres undefined)	SENP8 block-1 54 (no result: PPC-1+TRAIL kill)
COc1cc(NCc2ccccc2)c2ncn(C(C)C)c2c1	none (no result: PPC-1+TRAIL kill)
COc1ccccc1OCCCOc1cccc(/C=C2\SC(=O)NC2=O)c1	none (no result: PPC-1+TRAIL kill)
CC(C)c1nnc(NC(=O)c2c(O)c3cccc4c3n(c2=O)CCC4)s1	C8 TRAIL sens 59.5
N/C(=N\OC(=O)COc1ccccc1Cl)c1ccccn1	none (no result: SENP6 inh, SENP8 block-2, SENP7 inh)
CCCCCNc1nc(-c2ccccc2)cs1	SENP6 inh 64 (no result: C8 TRAIL sens, SENP8 block-1)
CCN(CC)S(=O)(=O)c1cc(C(=O)OCC(=O)Nc2ccc(-c3nc4ccc(C)cc4s3)cc2)ccc1F	C8 TRAIL sens 74.2
COc1cc(OC)c2c(c1)C(=O)c1cc(OC)cc(OC)c1C2=O	SENP8 block-1 57
COc1ccccc1CN(C)C(=O)c1sccc1-c1ccccc1	none (no result: PPC-1+TRAIL kill)
CN(Cc1ccc(Cl)cc1Cl)C(=O)CNC(=O)c1ccc2c(c1)OCO2	none (no result: PPC-1+TRAIL kill)
Nc1[nH]c(C(=O)c2ccccc2)c(-c2ccncc2)c1C(=O)NC1CC1	none (no result: PPC-1+TRAIL kill, SENP6 inh, SENP8 block-2, SENP7 inh)
COc1ccc(-c2noc3c2-c2nc(-c4ccc(Cl)cc4)sc2CC3)cc1	none (no result: PPC-1+TRAIL kill)
O=C(NN=Cc1ccc(O)cc1)C(=O)NN=Cc1ccc(O)cc1	none (no result: PPC-1+TRAIL kill, SENP6 inh, SENP8 block-2, SENP7 inh)
O=C(N/N=C\c1c(O)ccc2ccccc12)c1ccc(O)cc1	none (no result: PPC-1+TRAIL kill)
N/C(=N\OC(=O)N1CCOCC1)c1ccc(Cl)cc1	none
C[C@H](O)[C@@H]1C(=O)N2CCc3ccc(N4CCN(C)CC4)cc3[C@@H]2C[C@@H]1N(C)C(=O)c1ccc(C#N)cc1	none (no result: PPC-1+TRAIL kill, SENP6 inh, SENP8 block-2, SENP7 inh)
Cc1nc(NC(=O)c2ccccc2)sc1-c1csc(Nc2ccc(Cl)cc2Cl)n1	SENP6 inh 50.9, SENP7 inh 59.3 (no result: C8 TRAIL sens, SENP8 block-1)
CN(C)/C=N/c1sc2c(c1C#N)CCCC2	none
Cc1cc(=O)[nH]c(SCC(=O)N2CCCCC2)n1	none (no result: PPC-1+TRAIL kill)
CCOc1ccccc1N(CC(=O)Nc1ccccc1Br)S(=O)(=O)c1ccccc1	none (no result: PPC-1+TRAIL kill, SENP6 inh, SENP8 block-2, SENP7 inh)
COc1cc(/C=C2/C(=O)NN(c3ccc(C)c(Cl)c3)C2=O)cc([N+](=O)[O-])c1O	SENP8 block-1 50 (no result: PPC-1+TRAIL kill)
COc1ccc2oc(=Nc3ccccc3)c(-c3nc4ccccc4[nH]3)cc2c1	PPC-1+TRAIL kill 61, C8 TRAIL sens 63
O=C(Nc1nc2c(s1)CCCC2)c1ccc(N2C(=O)CCC2=O)cc1	none (no result: PPC-1+TRAIL kill)
COc1ccc(C(c2c(C)[nH][nH]c2=O)c2c(C)[nH][nH]c2=O)cc1Br	none (no result: PPC-1+TRAIL kill)
CCOC(=O)c1[nH]c(C)c(C(=O)OCC(=O)Nc2sc3c(c2C#N)CCCCC3)c1C	none
CC1(C)OC(c2ccccc2)=C/C(=C/C=C2C(=O)c3ccccc3C2=O)O1	SENP8 block-1 59.0 (no result: PPC-1+TRAIL kill)
C[C@H](CO)N1C[C@H](C)[C@@H](CN(C)Cc2ccncc2)Oc2c(cccc2N(C)C)C1=O	none (no result: PPC-1+TRAIL kill)
COc1ccc(NS(=O)(=O)N2CCOCC2)cc1	none (no result: PPC-1+TRAIL kill)
O=C(Nc1ccccc1)Nc1ccc(-n2ccc(C(F)(F)F)n2)cc1	SENP6 inh 71, SENP8 block-2 57, SENP7 inh 58
CC(OC(=O)c1ccccc1Nc1ccc(SC(F)F)cc1)C(N)=O (centres undefined)	none
Cc1oc(=O)c(NC(=O)c2ccccc2)cc1C(N)=O	none
O=[N+]([O-])c1cc(/C=N/N2CCN(C3c4ccccc4-c4ccccc43)CC2)ccc1Cl	SENP8 block-1 47
